# Assay results taken from the supplement of paper PMC9694430.
# System: LOC_OS03G12390-cb001
# Assay: thermal shift delta Tm vs DMSO control; higher = stronger stabilization (binding)
# Details: 12.5 µM; protein concentration 2 µM
# Summary of the method: (§1)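 The melting temperature shift given here is a triplicate mean, measured against protein that received only DMSO. Melting temperatures came from Boltzmann fits of differential scanning fluorimetry data on E. coli-expressed, purified rice kinase domain constructs. Each 19.5 μl well contained 2 μM kinase, 100 mM potassium phosphate pH 7.5, 150 mM NaCl, 10% glycerol, 5 × SYPRO Orange and compound in DMSO. Plates were scanned from 25°C to 95°C at 0.05°C/s.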
row,SMILES,thermal shift delta Tm [°C]
1,CN1CCN(c2cccc(Nc3nc4c(-c5ccc(S(C)(=O)=O)cc5)cccn4n3)c2)CC1,0.47
2,C[C@@H](NC(=O)c1ncnc(N)c1Cl)c1ncc(C(=O)Nc2cc(C(F)(F)F)c(Cl)cn2)s1,0.49
3,N#CC(=C(/N)Sc1ccccc1N)/C(C#N)=C(\N)Sc1ccccc1N,1.33
4,Cc1cc(Nc2cc(N3CCN(C)CC3)nc(/C=C/c3ccccc3)n2)n[nH]1,4.05
5,OCCn1cc(-c2ccc3c(c2)CC/C3=N\O)c(-c2ccncc2)n1,0.53
6,COc1cc2c(c(OC)c1OC)-c1c(cc3c(c1OC)OCO3)CC(C)C(C)C2 (centres undefined) [Schisandrin B (Sch B)],0.12
7,COc1cc(N2CCN(C)CC2)ccc1Nc1nccc(-c2cn(C)c3cnccc23)n1,9.57
8,CN(c1ccccc1CNc1nc(Nc2ccc3c(c2)CC(=O)N3)ncc1C(F)(F)F)S(C)(=O)=O,6.91
9,CNC(=O)c1ccc(Nc2ncc(C(F)(F)F)c(NCc3nccnc3N(C)S(C)(=O)=O)n2)cc1,5.45
10,O=C(O)c1ccc2c3c1cccc3c(=O)n1c3ccccc3nc21,2.82
11,Cc1nc(Nc2n[nH]c3c2CN(C(=O)N[C@H](CN(C)C)c2ccccc2)C3(C)C)c2sccc2n1,3.19
12,C[C@H]1[C@H](C)CC[C@]2(C(=O)O)CC[C@]3(C)C(=CC[C@@H]4[C@@]5(C)C[C@@H](O)[C@H](O)[C@@](C)(CO)[C@@H]5CC[C@]43C)[C@H]12 [Asiatic Acid],-0.01
13,COc1ccc(-c2cc3nccn3c(Nc3ncccc3C(N)=O)n2)cc1OC,6.82
14,O=C(NCc1ccccc1)c1csc(Nc2ccncn2)n1 [Thiazovivin],1.49
15,COc1cc(Nc2ncc(F)c(Nc3ccc4c(n3)NC(=O)C(C)(C)O4)n2)cc(OC)c1OC [R406 (free base)],7.52
16,Cc1ccc(S(=O)(=O)/C=C/C#N)cc1,-0.03
17,O=c1c(O)c(-c2ccc(O)c(O)c2)oc2cc(O)cc(O)c12 [Quercetin],5.69
18,C[C@H]1CNC(=O)c2cnn3ccc(nc23)N[C@H](C)c2cc(F)ccc2O1,0.55
19,C[C@@H](Nc1cc(F)cc(F)c1)c1cc(C(=O)N(C)C)cc2c(=O)cc(N3CCOCC3)oc12,0

row,SMILES,thermal shift delta Tm [°C]
1,Nc1cccc(-c2cc3c(Oc4cccc(O)c4)ncnc3[nH]2)c1,5.94
2,"CC[C@H](CO)Nc1nc(NCc2ccccc2)c2ncn(C(C)C)c2n1 [Roscovitine (Seliciclib,CYC202)]",0.14
3,CCn1c(=O)c(-c2ccc(Cl)cc2Cl)cc2cnc(Nc3ccc(N4CCNCC4)c(F)c3)nc21,4.85
4,Cc1c[nH]c2nc(Nc3ccc(N4CCN(C)CC4)c(F)c3)nc(-c3cccc(CC#N)c3)c12,13
5,N#C/C(=C(/N)Sc1ccc(N)cc1)c1ccccc1C(F)(F)F,-0.46
6,FC(F)(F)c1ccc(CNc2ccc(Cc3c[nH]c4ncc(Cl)cc34)cn2)cn1 [Pexidartinib (PLX3397)],2.08
7,COc1cc(N2CCC(N(C)C)CC2)ccc1Nc1ncc(Cl)c(Nc2ccccc2P(C)(C)=O)n1,10.9
8,CCN(CC)CCNC(=O)c1c(C)[nH]c(/C=C2\C(=O)Nc3ccc(F)cc32)c1C [Sunitinib Malate],7.66
9,CCC(=O)Nc1cccc(Oc2nc(Nc3ccc(N4CCN(C)CC4)cc3OC)ncc2Cl)c1,2.35
10,Cn1c(Nc2ccc(C(F)(F)F)cc2)nc2cc(Oc3ccnc(-c4ncc(C(F)(F)F)[nH]4)c3)ccc21,2.43
11,CCOc1cc(N2CCC(O)CC2)ccc1Nc1ncc2c(n1)N(C)c1ccccc1C(=O)N2C,2.48
12,O=C(O)c1ccc(Nc2ncc3c(n2)-c2ccc(Cl)cc2C(c2c(F)cccc2F)=NC3)cc1,-0.49
13,C[C@@H]1CN(C(=O)c2ccc(NC(=O)c3cc(O[C@H](C)c4c(Cl)ccc(F)c4Cl)c(N)nn3)cc2)C[C@H](C)N1 [Ensartinib (X-396)],2.86
14,COc1ccc(F)c(F)c1C(=O)c1cnc(NC2CCN(S(C)(=O)=O)CC2)nc1N,-0.05
15,N#Cc1cnc(Nc2cc(NC[C@H]3CNCCO3)c(C(F)(F)F)cn2)cn1,0.36
16,O=c1nc(N2CCOCC2)oc2c(-c3cccc4c3sc3ccccc34)cccc12,-0.44
17,Cc1nc(Nc2ncc(C(=O)Nc3c(C)cccc3Cl)s2)cc(N2CCN(CCO)CC2)n1 [Dasatinib],0.81
18,Cc1cc(Nc2cc(N3CCN(C)CC3)nc(/C=C/c3ccccc3)n2)n[nH]1 [ENMD-2076 L-(+)-Tartaric acid],4.22

# System: LOC_OS03G27990-cb004
# Assay: as above
# Details: 12.5 µM; protein concentration 2 µM
# Summary of the method: as §1
row,SMILES,thermal shift delta Tm [°C]
1,CN1CCN(c2cccc(Nc3nc4c(-c5ccc(S(C)(=O)=O)cc5)cccn4n3)c2)CC1,1.72
2,C[C@@H](NC(=O)c1ncnc(N)c1Cl)c1ncc(C(=O)Nc2cc(C(F)(F)F)c(Cl)cn2)s1,0.28
3,N#CC(=C(/N)Sc1ccccc1N)/C(C#N)=C(\N)Sc1ccccc1N,0.63
4,Cc1cc(Nc2cc(N3CCN(C)CC3)nc(/C=C/c3ccccc3)n2)n[nH]1,2.48
5,OCCn1cc(-c2ccc3c(c2)CC/C3=N\O)c(-c2ccncc2)n1,0
6,COc1cc2c(c(OC)c1OC)-c1c(cc3c(c1OC)OCO3)CC(C)C(C)C2 (centres undefined) [Schisandrin B (Sch B)],0.05
7,COc1cc(N2CCN(C)CC2)ccc1Nc1nccc(-c2cn(C)c3cnccc23)n1,0.05
8,CN(c1ccccc1CNc1nc(Nc2ccc3c(c2)CC(=O)N3)ncc1C(F)(F)F)S(C)(=O)=O,2.93
9,CNC(=O)c1ccc(Nc2ncc(C(F)(F)F)c(NCc3nccnc3N(C)S(C)(=O)=O)n2)cc1,3.54
10,O=C(O)c1ccc2c3c1cccc3c(=O)n1c3ccccc3nc21,0.62
11,Cc1nc(Nc2n[nH]c3c2CN(C(=O)N[C@H](CN(C)C)c2ccccc2)C3(C)C)c2sccc2n1,0.55
12,C[C@H]1[C@H](C)CC[C@]2(C(=O)O)CC[C@]3(C)C(=CC[C@@H]4[C@@]5(C)C[C@@H](O)[C@H](O)[C@@](C)(CO)[C@@H]5CC[C@]43C)[C@H]12 [Asiatic Acid],0.08
13,COc1ccc(-c2cc3nccn3c(Nc3ncccc3C(N)=O)n2)cc1OC,0.56
14,O=C(NCc1ccccc1)c1csc(Nc2ccncn2)n1 [Thiazovivin],0.04
15,COc1cc(Nc2ncc(F)c(Nc3ccc4c(n3)NC(=O)C(C)(C)O4)n2)cc(OC)c1OC [R406 (free base)],1.81
16,Cc1ccc(S(=O)(=O)/C=C/C#N)cc1,-0.15
17,O=c1c(O)c(-c2ccc(O)c(O)c2)oc2cc(O)cc(O)c12 [Quercetin],2.91
18,C[C@H]1CNC(=O)c2cnn3ccc(nc23)N[C@H](C)c2cc(F)ccc2O1,0.55
19,C[C@@H](Nc1cc(F)cc(F)c1)c1cc(C(=O)N(C)C)cc2c(=O)cc(N3CCOCC3)oc12,0.1

row,SMILES,thermal shift delta Tm [°C]
1,Nc1cccc(-c2cc3c(Oc4cccc(O)c4)ncnc3[nH]2)c1,3.84
2,"CC[C@H](CO)Nc1nc(NCc2ccccc2)c2ncn(C(C)C)c2n1 [Roscovitine (Seliciclib,CYC202)]",-0.05
3,CCn1c(=O)c(-c2ccc(Cl)cc2Cl)cc2cnc(Nc3ccc(N4CCNCC4)c(F)c3)nc21,10.7
4,Cc1c[nH]c2nc(Nc3ccc(N4CCN(C)CC4)c(F)c3)nc(-c3cccc(CC#N)c3)c12,8.79
5,N#C/C(=C(/N)Sc1ccc(N)cc1)c1ccccc1C(F)(F)F,0.47
6,FC(F)(F)c1ccc(CNc2ccc(Cc3c[nH]c4ncc(Cl)cc34)cn2)cn1 [Pexidartinib (PLX3397)],0.52
7,COc1cc(N2CCC(N(C)C)CC2)ccc1Nc1ncc(Cl)c(Nc2ccccc2P(C)(C)=O)n1,2.49
8,CCN(CC)CCNC(=O)c1c(C)[nH]c(/C=C2\C(=O)Nc3ccc(F)cc32)c1C [Sunitinib Malate],6.23
9,CCC(=O)Nc1cccc(Oc2nc(Nc3ccc(N4CCN(C)CC4)cc3OC)ncc2Cl)c1,0.56
10,Cn1c(Nc2ccc(C(F)(F)F)cc2)nc2cc(Oc3ccnc(-c4ncc(C(F)(F)F)[nH]4)c3)ccc21,0.45
11,CCOc1cc(N2CCC(O)CC2)ccc1Nc1ncc2c(n1)N(C)c1ccccc1C(=O)N2C,-0.12
12,O=C(O)c1ccc(Nc2ncc3c(n2)-c2ccc(Cl)cc2C(c2c(F)cccc2F)=NC3)cc1,0.21
13,C[C@@H]1CN(C(=O)c2ccc(NC(=O)c3cc(O[C@H](C)c4c(Cl)ccc(F)c4Cl)c(N)nn3)cc2)C[C@H](C)N1 [Ensartinib (X-396)],0.07
14,COc1ccc(F)c(F)c1C(=O)c1cnc(NC2CCN(S(C)(=O)=O)CC2)nc1N,0.19
15,N#Cc1cnc(Nc2cc(NC[C@H]3CNCCO3)c(C(F)(F)F)cn2)cn1,0.89
16,O=c1nc(N2CCOCC2)oc2c(-c3cccc4c3sc3ccccc34)cccc12,-0.35
17,Cc1nc(Nc2ncc(C(=O)Nc3c(C)cccc3Cl)s2)cc(N2CCN(CCO)CC2)n1 [Dasatinib],1.34
18,Cc1cc(Nc2cc(N3CCN(C)CC3)nc(/C=C/c3ccccc3)n2)n[nH]1 [ENMD-2076 L-(+)-Tartaric acid],2.61
